Screens from PubChem.
Sampled rows, rich in hits. Any-hit rate of the full collection: about 3.7%.
ANO1 block: mouse TMEM16A channel inhibition, primary screen | normalized B-score (activity score, 25-100; higher = stronger inhibition) at 10 µM | Q8BHY3 | HEK293 TMEM16A/YFP iodide influx fluorescence, ionomycin | 310,000 tested, 1.2% active;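 active means ratio plate-corrected score three or more library SD toward inhibition, starting fluorescence score within five deviations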;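 further: score derived from kinetic fluorescence span divided by baseline fluorescence per well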
Target sequence (Q8BHY3 whole entry, looked up): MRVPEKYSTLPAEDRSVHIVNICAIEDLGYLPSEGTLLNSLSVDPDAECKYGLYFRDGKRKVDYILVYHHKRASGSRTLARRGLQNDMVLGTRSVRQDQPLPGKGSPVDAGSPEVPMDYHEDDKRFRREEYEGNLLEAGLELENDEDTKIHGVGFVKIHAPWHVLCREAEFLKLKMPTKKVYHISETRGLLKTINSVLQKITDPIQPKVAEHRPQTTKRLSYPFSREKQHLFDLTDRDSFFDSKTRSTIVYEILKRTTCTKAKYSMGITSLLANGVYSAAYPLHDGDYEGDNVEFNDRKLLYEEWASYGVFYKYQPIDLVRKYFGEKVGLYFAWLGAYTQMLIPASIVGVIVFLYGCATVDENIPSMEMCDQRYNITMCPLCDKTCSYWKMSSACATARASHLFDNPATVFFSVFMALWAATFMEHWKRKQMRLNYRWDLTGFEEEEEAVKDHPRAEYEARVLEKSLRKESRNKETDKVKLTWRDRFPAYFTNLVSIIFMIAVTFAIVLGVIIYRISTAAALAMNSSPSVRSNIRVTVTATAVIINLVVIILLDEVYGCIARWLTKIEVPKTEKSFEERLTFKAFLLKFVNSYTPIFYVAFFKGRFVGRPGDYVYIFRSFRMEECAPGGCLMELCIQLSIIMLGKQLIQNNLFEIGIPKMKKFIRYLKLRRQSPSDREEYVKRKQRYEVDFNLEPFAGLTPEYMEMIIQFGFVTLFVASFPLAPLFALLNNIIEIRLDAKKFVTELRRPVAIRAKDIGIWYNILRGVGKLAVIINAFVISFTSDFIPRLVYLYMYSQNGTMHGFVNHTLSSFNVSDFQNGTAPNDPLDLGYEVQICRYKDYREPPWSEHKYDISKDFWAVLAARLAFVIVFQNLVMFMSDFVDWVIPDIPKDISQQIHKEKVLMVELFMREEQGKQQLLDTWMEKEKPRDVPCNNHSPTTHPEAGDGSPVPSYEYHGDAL
CHT PAM: human CHT allosteric activation. Q9GZV3. CHT-expressing cells, membrane potential dye, choline EC20; active compounds read high; LV-AA mutant CHT in HEK293 cells. B-score at 10 µM. 310,000 tested, 0.49% active. AID 488977;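 active means initial fluorescence not abnormally high and integrated response B-score, plate-corrected, over 3 SD above library mean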
TMEM16A act: activators or potentiators of mouse TMEM16A chloride channel | Q8BHY3 | HEK293 TMEM16A/YFP-H148Q/I152L, iodide quench fluorescence; active compounds read low | B-score at 10 µM | 340,000 tested, 0.3% active | AID 623877;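 active means fluorescence-ratio B-score plate-corrected deviation score at least 3 library SD below zero, with starting fluorescence score within 5 deviations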;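 further: channel opened by trigger with iodide after compound preincubation; score built on the fluorescence ratio of max minus min over baseline; more negative score means more quench and so TMEM16A activation or potentiation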
GPR7 antag: human neuropeptides B/W receptor 1 antagonism; P48145; inhibition, % at 4.4 µM; 290,000 tested, 1.1% active; GPR7-expressing cells, fluorescence antagonist assay; AID 1861; in the data active means inhibition above about 16%, passing the limit was not always enough;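 further: cells stimulated with the agonist NPW; 0% = agonist with vehicle and 100% = vehicle without agonist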
CHT inh: inhibitors of human choline transporter CHT | Q9GZV3 | CHT-expressing cells, membrane potential dye, choline response; active compounds read low | B-score at 10 µM | 310,000 tested, 0.86% active | AID 488975;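 active means B-score over 3 SD under the library average, and starting fluorescence ratio not unusually high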;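 further: choline stimulus applied at its EC90 after an EC20 pre-addition; B-score computed on integrated fluorescence ratio after choline addition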
Kir21 block: blocks the mouse Kir2.1 inward-rectifier potassium channel | HEK293-Kir2.1, FluxOR thallium flux fluorescence; active compounds read low | P35561 | 310,000 tested, 0.85% active | B-score at 10 µM;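 active means fluorescence ratio B-score at or below minus 3 SD of library scores, with starting-brightness B-score within 2 SD, cut at about -4.2 in these data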;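 further: channel flux triggered by added potassium and thallium sulfate stimulus; B-score of peak minus minimum fluorescence over baseline after thallium stimulus; more negative B-score means stronger Kir2.1 block with less thallium influx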
* = called active by the depositor; i = inactive; . = not tested or not shown.

SMILES	ANO1 block	CHT PAM	TMEM16A act	GPR7 antag	CHT inh	Kir21 block
CCOc1cc(C)c(Cl)cc1S(=O)(=O)N1CCCC1	i	i	i	12.5	i	-5.55*
CCSc1nnc(NC(=O)C(CC)(C(F)(F)F)C(F)(F)F)s1	100*	i	i	4.7	-5.17*	1.04
CN1C2=NCCN2C(=O)c2cc(Cl)ccc21	i	i	i	-3.6	i	0.14
Cc1ccccc1Cn1ccc(=NCc2ccccc2)cc1	i	i	.	-4.3	i	-5.45*
CCN(CC)CCNC(=O)c1ccc(NC(=O)c2cn(-c3ccc(F)cc3)nc2-c2cccc(OC)c2)cc1	i	i	i	15.2	i	-5.51*
CC(C)CN1C(=S)SC(C)(C)C1n1oc(=O)n(-c2ccc(Cl)cc2)c1=O (stereo not drawn)	100*	i	i	-6.7	i	-1.77
O=C(OCC(=O)c1ccc[nH]1)c1ccc(F)c(S(=O)(=O)N2CCOCC2)c1	.	.	i	.	.	.
COc1ccc2c(c1)[nH]c1c(N3CCN(Cc4ccc5c(c4)OCO5)CC3)ncnc12	100*	i	i	4.1	i	-1.18
CC(C)(C)c1cc(Cl)ccc1OCCn1ccnc1	i	i	i	1.7	i	-5.58*
CSc1nc(N)c2c3c(sc2n1)CN(C)CC3	i	7.68*	i	3.4	i	-1.45
O=C(NC12CC3CC(CC(C3)C1)C2)c1ccccc1	i	i	i	-5.6	i	-1.61
COc1ccc(Cc2nc(-c3ccc(Cl)cc3)no2)cc1	i	i	i	-6.1	i	-0.01
CC(C)(C)c1ccc(S(=O)(=O)N2CCN(CC(=O)N3CC(=O)Nc4ccccc43)CC2)cc1	.	.	-37.8*	.	.	.
Cc1ccc(NC(=O)CCn2c(=S)oc3ccccc32)cc1F	i	i	i	-2.1	i	1.24
O=S(=O)(c1ccc2ccccc2c1)n1cccn1	i	i	i	-8.5	i	0.65
CCCCN(C)C(=O)c1nc2ccccn2c1CN1CCN(c2ncccn2)CC1	i	i	i	-12.1	i	-0.01
Cc1ccc(Cl)cc1N1CCN(S(=O)(=O)N2CCCCC2)CC1	i	i	-9.75*	22.7*	i	-1.82
Cc1nn(C)cc1/C=N/NC(=O)c1ccc2c(c1)OCO2	i	i	i	19.1	i	1.03
COc1ccccc1CC(=O)Nc1ccccc1O	i	i	i	-4.0	i	0.5
O=C(/C=C/c1ccc(Cl)cc1Cl)NCCSc1ccccc1	25*	i	i	4.9	i	0.03
Cc1ccc(C)c(N2CCN(CCCNC(=O)Cn3cccc3C(=O)c3ccccc3)CC2)c1	i	i	i	-2.9	i	-5.43*
COc1ccc(S(=O)(=O)N2CN3CCN(C3)C2)cc1OC	i	i	i	-7.6	i	-0.5
O=C(Nc1cccc(Cl)c1)N1CCN2C(=O)c3ccccc3C12c1ccccc1 (stereo not drawn)	25*	i	i	-15.1	i	0.93
CCN1CCN(S(=O)(=O)c2ccc(-c3cc(C)no3)s2)CC1	i	i	i	-2.1	i	1.35
Oc1ccc(CN2CCc3ccccc3C2)c2cccnc12	i	i	i	-0.8	i	-10.3*
SMILES	ANO1 block	CHT PAM	TMEM16A act	GPR7 antag	CHT inh	Kir21 block
CCOC(=O)c1c(NC(=O)CN2C(=O)NC3(CCCC3)C2=O)sc(C)c1CC	i	i	i	.	i	0.16
CCC(CO)NC(=O)c1ccccc1C(F)(F)F (stereo not drawn)	i	i	i	2.6	i	-1.14
COc1cccc2cc3c(=O)oc4ccccc4c3nc12	i	i	-12.4*	7.0	i	2.13
Cc1ccc(OC(=O)CCC(=O)Nc2ccc(C(N)=O)cc2)cc1	i	i	i	.	i	0.25
CCn1c(CCNC(=O)c2ccc(OC)cc2)nnc1SCc1ccc(Cl)c(Cl)c1	i	i	i	-3.3	i	-6.45*
N#C/C(=N/O)c1nc(-c2ccc(F)cc2)cs1	100*	i	i	-5.5	i	-1.68
CCN(C(=O)COC(=O)c1cc(S(=O)(=O)N(C)C)ccc1Cl)C1CCS(=O)(=O)C1 (stereo not drawn)	i	i	i	.	i	-0.16
COC(=O)c1ccc[n+](CC(=O)c2ccc(Br)cc2)c1	i	i	i	-5.0	i	0.14
CCOC(=O)Cn1c(=N)n(CCOc2ccc(Br)cc2)c2ccccc21	i	i	i	18.9*	i	-6.39*
O=S(=O)(Nc1ccc(-c2nc3ccccc3o2)cc1)c1ccccc1	i	i	i	-14.8	i	1.02
COCc1c(C(=O)N/N=C(/C)c2ccc(OCc3ccccc3)cc2)nnn1-c1nonc1N	i	i	i	1.6	i	-0.48
Cc1ccc(Cl)cc1NC(=S)N(CCCN1CCOCC1)Cc1ccco1	i	i	i	-1.1	i	1.76
CC(=O)N1Cc2ccccc2C(C)CC12CCCC2 (stereo not drawn)	i	i	i	-8.2	i	-5.1*
O=C(OCC(=O)N1CCCC1=O)c1nc(Cl)c(Cl)c(Cl)c1Cl	i	i	i	21.8	-4.96*	-0.39
CC1(C)NC(=O)N(CC(=O)N2CCN(S(=O)(=O)c3ccccc3C(F)(F)F)CC2)C1=O	.	.	i	.	.	.
c1ccc2c3c([nH]c2c1)C(C1CCCCC1)N(Cc1ncc[nH]1)CC3 (stereo not drawn)	i	i	i	-0.5	i	-4.62*
C=CCOc1ccc(C2/C(=C(\O)c3ccc4c(c3)OCCO4)C(=O)C(=O)N2CCCN2CCOCC2)cc1 (stereo not drawn)	i	i	i	10.1	i	0.82
CCOc1ccc(/C=C2\SC(=S)N(CCC(=O)O)C2=O)cc1	i	i	i	-5.0	i	-0.91
Nn1c(SCC(=O)NC2CCCCC2)nnc1-c1ccccc1F	.	.	i	.	.	.
O=S(=O)(Nc1nc(SCc2ccc(Cl)cc2)n[nH]1)c1ccc(F)cc1	i	i	i	-13.1	i	-10.4*
CCn1c(=O)n(CC)c2cc(N3CCCC3)c(NC(=O)c3ccc(C)c([N+](=O)[O-])c3)cc21	i	i	i	-9.0	i	0.43
c1ccc2c(c1)oc1c(Nc3ccc(CN4CCOCC4)cc3)ncnc12	i	i	i	0.0	i	-5.02*
C=CCn1c(SCC(=O)N2CCN(c3ccccc3)CC2)nc2c([nH]c3ccccc32)c1=O	i	i	i	0.1	i	0.67
Cc1cc2occ(CC(=O)N(C)CC(=O)Nc3ccc(F)cc3)c2cc1C	i	i	i	.	i	-0.24
